# Laboratory results published in the supplement of paper PMC8728848.
# Shown is part of a subset that was picked to be rich in the strongest signals.
# B1: AT1G15820(2) (Arabidopsis thaliana), Q9LMQ2 (protein)
# chain: MAMAVSGAVLSGLGSSFLTGGKRGATALASGVGTGAQRVGRKTLIVAAAAAQPKKSWIPAVKGGGNFLDPEWLDGSLPGDFGFDPLGLGKDPAFLKWYREAELIHGRWAMAAVLGIFVGQAWSGVAWFEAGAQPDAIAPFSFGSLLGTQLLLMGWVESKRWVDFFNPDSQSVEWATPWSKTAENFANYTGDQGYPGGRFFDPLGLAGKNRDGVYEPDFEKLERLKLAEIKHSRLAMVAMLIFYFEAGQGKTPLGALGL
# Columns and labels:
# Assay in all cases: glycan array binding signal (z-score within array); higher = stronger binding
# Details in all cases: glycan notation: IUPAC condensed, linker removed
# [1] = molecular target: Fuc(a1-2)Gal(b1-4)GlcNAc(b1-2)Man(a1-3)[Fuc(a1-2)Gal(b1-4)GlcNAc(b1-2)Man(a1-6)]Man(b1-4)GlcNAc(b1-4)[Fuc(a1-6)]GlcNAc
# Outline: (§1)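 The Consortium for Functional Glycomics database supplied 3228 glycan arrays, of which those lacking an available protein sequence were dropped. The binding signal, a within-array Z-score, was averaged across arrays of the same protein sequence and across linkers. Negative scores can be read as non-binding.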
# [2] = molecular target: Fuc(a1-2)[Gal(a1-3)]Gal(b1-3)GalNAc
# Outline: as §1
# [3] = molecular target: Fuc(a1-2)[Gal(a1-4)]Gal(b1-4)GlcNAc
# Outline: as §1
# [4] = molecular target: Fuc(a1-2)[GalNAc(a1-3)]Gal(b1-4)Glc
# Outline: as §1
# [5] = molecular target: Fuc(a1-2)[GalNAc(a1-3)]Gal(b1-4)[Fuc(a1-3)]GlcNAc(b1-3)GalNAc
# Outline: as §1
# [6] = molecular target: Fuc(a1-3)[GalNAc(b1-4)]GlcNAc
# Outline: as §1
# Gal(a1-3)GalNAc = molecular target: Gal(a1-3)GalNAc
# Outline: as §1
# [7] = molecular target: Gal(a1-3)[Gal(a1-4)]Gal(b1-4)GlcNAc
# Outline: as §1
# Gal(a1-4)Gal(b1-4)Glc = molecular target: Gal(a1-4)Gal(b1-4)Glc
# Outline: as §1
# Gal(b1-2)Gal = molecular target: Gal(b1-2)Gal
# Outline: as §1
# [8] = molecular target: Gal(b1-3)GalNAc(b1-4)Gal(b1-4)Glc
# Outline: as §1
# Gal(b1-3)GlcNAc = molecular target: Gal(b1-3)GlcNAc
# Outline: as §1
# [9] = molecular target: Gal(b1-3)GlcNAc(b1-2)Man(a1-3)[Gal(b1-3)GlcNAc(b1-2)Man(a1-6)]Man(b1-4)GlcNAc(b1-4)GlcNAc
# Outline: as §1
# [10] = molecular target: Gal(b1-3)GlcNAc(b1-3)Gal(b1-4)Glc
# Outline: as §1
# [11] = molecular target: Gal(b1-3)GlcNAc(b1-3)Gal(b1-4)GlcNAc(b1-3)Gal(b1-4)GlcNAc(b1-2)[Gal(b1-3)GlcNAc(b1-3)Gal(b1-4)GlcNAc(b1-3)Gal(b1-4)GlcNAc(b1-6)]Man(a1-6)[Gal(b1-3)GlcNAc(b1-3)Gal(b1-4)GlcNAc(b1-3)Gal(b1-4)GlcNAc(b1-2)Man(a1-3)]Man(b1-4)GlcNAc(b1-4)[Fuc(a1-6)]GlcNAc
# Outline: as §1
# [12] = molecular target: Gal(b1-3)GlcNAc(b1-6)[Gal(b1-3)]GalNAc
# Outline: as §1
# [13] = molecular target: Gal(b1-3)[Fuc(a1-4)]GlcNAc(b1-2)Man(a1-3)[Gal(b1-3)[Fuc(a1-4)]GlcNAc(b1-2)Man(a1-6)]Man(b1-4)GlcNAc(b1-4)[Fuc(a1-6)]GlcNAc
# Outline: as §1
# [14] = molecular target: Gal(b1-3)[Fuc(a1-4)]GlcNAc(b1-6)GalNAc
# Outline: as §1
# [15] = molecular target: Gal(b1-4)GlcNAc(b1-2)Man(a1-6)[GlcNAc(b1-2)Man(a1-3)]Man(b1-4)GlcNAc(b1-4)GlcNAc
# Outline: as §1
# [16] = molecular target: Gal(b1-4)GlcNAc(b1-3)Gal(b1-4)Glc
# Outline: as §1
# [17] = molecular target: Gal(b1-4)GlcNAc(b1-3)Gal(b1-4)GlcNAc(b1-2)Man(a1-3)[Gal(b1-4)GlcNAc(b1-3)Gal(b1-4)GlcNAc(b1-2)Man(a1-6)]Man(b1-4)GlcNAc(b1-4)GlcNAc
# Outline: as §1
# [18] = molecular target: Gal(b1-4)GlcNAc(b1-3)Gal(b1-4)GlcNAc(b1-3)Gal(b1-4)GlcNAc(b1-3)Gal(b1-4)GlcNAc(b1-2)Man(a1-3)[Gal(b1-4)GlcNAc(b1-3)Gal(b1-4)GlcNAc(b1-3)Gal(b1-4)GlcNAc(b1-3)Gal(b1-4)GlcNAc(b1-2)Man(a1-6)]Man(b1-4)GlcNAc(b1-4)[Fuc(a1-6)]GlcNAc
# Outline: as §1
# [19] = molecular target: Gal(b1-4)GlcNAc(b1-3)GalNAc
# Outline: as §1
# Gal3S(b1-4)Glc6S = molecular target: Gal3S(b1-4)Glc6S
# Outline: as §1
# [20] = molecular target: Gal3S(b1-4)[Fuc(a1-3)]Glc6S
# Outline: as §1
# [21] = molecular target: GalNAc(b1-3)Gal(a1-4)Gal(b1-4)GlcNAc
# Outline: as §1
# GalNAc(b1-4)GlcNAc = molecular target: GalNAc(b1-4)GlcNAc
# Outline: as §1
# GalNAc4S6S(b1-4)GlcNAc = molecular target: GalNAc4S6S(b1-4)GlcNAc
# Outline: as §1
# [22] = molecular target: GlcNAc(a1-3)Gal(b1-4)GlcNAc
# Outline: as §1
# [23] = molecular target: GlcNAc(a1-4)Gal(b1-4)GalNAc
# Outline: as §1
# [24] = molecular target: GlcNAc(b1-3)Gal(b1-4)GlcNAc(b1-6)[Gal(b1-3)]GalNAc
# Outline: as §1
# [25] = molecular target: GlcNAc(b1-4)GlcNAc(b1-4)GlcNAc
# Outline: as §1
# Kdn(a2-6)Gal(b1-4)GlcNAc = molecular target: Kdn(a2-6)Gal(b1-4)GlcNAc
# Outline: as §1
# [26] = molecular target: Man(a1-2)Man(a1-6)[Man(a1-3)]Man(a1-6)[Man(a1-2)Man(a1-2)Man(a1-3)]Man(b1-4)GlcNAc(b1-4)GlcNAc
# Outline: as §1
# [27] = molecular target: Neu5Ac(a2-3)Gal(b1-4)GlcNAc(b1-2)Man(a1-3)[Neu5Ac(a2-3)Gal(b1-4)GlcNAc(b1-2)Man(a1-6)]Man(b1-4)GlcNAc(b1-4)GlcNAc
# Outline: as §1
# [28] = molecular target: Neu5Ac(a2-3)Gal(b1-4)GlcNAc(b1-3)[Neu5Ac(a2-3)Gal(b1-4)GlcNAc(b1-6)]GalNAc
# Outline: as §1
# [29] = molecular target: Neu5Ac(a2-3)Gal(b1-4)GlcNAc(b1-6)GalNAc
# Outline: as §1
# [30] = molecular target: Neu5Ac(a2-3)Gal(b1-4)GlcNAc6S
# Outline: as §1
# [31] = molecular target: Neu5Ac(a2-3)[GalNAc(b1-4)]Gal(b1-4)GlcNAc
# Outline: as §1
# [32] = molecular target: Neu5Ac(a2-8)Neu5Ac(a2-3)Gal(b1-4)Glc
# Outline: as §1
# [33] = molecular target: Neu5Ac(b2-6)Gal(b1-4)GlcNAc
# Outline: as §1
# [34] = molecular target: Neu5Gc(b2-6)Gal(b1-4)GlcNAc
# Outline: as §1
binder,measurement,setting,value
B1,glycan array binding signal (z-score),[1],-0.613
same,glycan array binding signal (z-score),[2],-0.022
same,glycan array binding signal (z-score),[3],1.93
same,glycan array binding signal (z-score),[4],-0.507
same,glycan array binding signal (z-score),[5],6.82
same,glycan array binding signal (z-score),[6],1.79
same,glycan array binding signal (z-score),Gal(a1-3)GalNAc,3.12
same,glycan array binding signal (z-score),[7],9.8
same,glycan array binding signal (z-score),Gal(a1-4)Gal(b1-4)Glc,2.16
same,glycan array binding signal (z-score),Gal(b1-2)Gal,0.453
same,glycan array binding signal (z-score),[8],2.89
same,glycan array binding signal (z-score),Gal(b1-3)GlcNAc,0.12
same,glycan array binding signal (z-score),[9],0.477
same,glycan array binding signal (z-score),[10],-0.032
same,glycan array binding signal (z-score),[11],1.41
same,glycan array binding signal (z-score),[12],0.112
same,glycan array binding signal (z-score),[13],-0.308
same,glycan array binding signal (z-score),[14],-0.229
same,glycan array binding signal (z-score),[15],0.324
same,glycan array binding signal (z-score),[16],-0.362
same,glycan array binding signal (z-score),[17],0.779
same,glycan array binding signal (z-score),[18],0.197
same,glycan array binding signal (z-score),[19],-0.445
same,glycan array binding signal (z-score),Gal3S(b1-4)Glc6S,0.421
same,glycan array binding signal (z-score),[20],1.96
same,glycan array binding signal (z-score),[21],3.99
same,glycan array binding signal (z-score),GalNAc(b1-4)GlcNAc,8.56
same,glycan array binding signal (z-score),GalNAc4S6S(b1-4)GlcNAc,-0.032
same,glycan array binding signal (z-score),[22],-0.384
same,glycan array binding signal (z-score),[23],0.069
same,glycan array binding signal (z-score),[24],-0.16
same,glycan array binding signal (z-score),[25],-0.425
same,glycan array binding signal (z-score),Kdn(a2-6)Gal(b1-4)GlcNAc,-0.581
same,glycan array binding signal (z-score),[26],-0.821
same,glycan array binding signal (z-score),[27],-0.363
same,glycan array binding signal (z-score),[28],0.172
same,glycan array binding signal (z-score),[29],-0.315
same,glycan array binding signal (z-score),[30],-0.028
same,glycan array binding signal (z-score),[31],-0.469
same,glycan array binding signal (z-score),[32],-0.326
same,glycan array binding signal (z-score),[33],-0.408
same,glycan array binding signal (z-score),[34],-0.566
